# From PubChem BioAssay
# Calls of active or inactive are those of the source.
# Legend:
# [1] = small molecules captured by biotinylated probe aFSTL3 – biochemical, small-molecule microarray, fluorescence 635/667, stem cell growth factor project, primary screen (AID 1064); settings: higher = more signal;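 note: measures binding of the biotinylated anti-FSTL3 antibody to printed compounds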
# [2] = binders from COS7 lysate, DM2A8 probe, primary screen, torsin A project, cell lysate, small-molecule microarray, fluorescence 635/667 (AID 1065); settings: higher = more signal, COS7 lysate expressing mutant human TOR1A
# [3] = small molecules captured by biotinylated probe aFGF2 – biochemical, small-molecule microarray, fluorescence 635/667, stem cell growth factor project, primary screen (AID 1067); settings: higher = more signal;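 note: measures binding of biotinylated aFGF2 protein to printed compounds on slides; z-score merges feature fluorescence and signal-to-noise across triplicate slides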
# [4] = small molecules captured by biotinylated probe aFGF10 – biochemical, small-molecule microarray, fluorescence 635/667, stem cell growth factor project, primary screen (AID 1071); settings: higher = more signal;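 note: score merges 667 nm spot intensity and signal to noise from triplicate slides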
# [5] = biological target: Neurogenic locus notch homolog protein 2 (Homo sapiens) (UniProt Q04721); experiment: small molecules binding Notch2 protein – biochemical, small-molecule microarray, 635 nm fluorescence, stem cell growth factors, primary screen (AID 1073); settings: higher = more signal
# [6] = biological target: Pro-neuregulin-1, membrane-bound isoform (Homo sapiens) (UniProt Q02297); experiment: small molecules binding neuregulin-1 protein – biochemical, small-molecule microarray, fluorescence 635/667, psychiatric disease protein project, primary screen (AID 1075); settings: NRG1 binding, 635 nm fluorescence, higher = more signal;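 note: score combines 667 nm spot fluorescence with signal to noise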
# [7] = tested on: Neuregulin-1 EGF-like domain; experiment: small molecules binding NRG1 EGF domain – biochemical, small-molecule microarray, 635 nm fluorescence, primary screen (AID 1081); settings: higher = more signal;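 note: binding of the protein to compounds printed on small-molecule microarray slides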
# [8] = FRG1 expression reporter modulators in myotubes – cell-based, C2C12 myotubes, firefly/Renilla luciferase, luminescence, FRG1 inhibition for FSHD, primary screen (AID 1084); settings: FRG1 promoter luciferase, higher = more signal, called active from +8 up or from −8 down
# [9] = small molecules captured by biotinylated probe aFST – biochemical, small-molecule microarray, fluorescence 635/667, stem cell growth factor project, primary screen (AID 1086); settings: higher = more signal;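 note: score merges 667 nm fluorescence with signal-to-noise of each printed compound spot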
# [10] = binders of probe aHhip on microarray, primary screen, stem cell growth factor project, biochemical, small-molecule microarray, fluorescence 635/667 (AID 1087); settings: higher = more signal;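 note: score merges spot fluorescence at 667nm with spot signal to noise ratio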
# [11] = tested on: PRMT1 (protein arginine N-methyltransferase 1); experiment: small molecules binding arginine methyltransferase PRMT1 – biochemical, small-molecule microarray, 635 nm fluorescence, primary screen (AID 1088); settings: higher = more signal;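 note: binding of Prmt1 protein to compounds spotted on small-molecule microarray slides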
# [12] = growth effects on S. cerevisiae YJM789 – YJM789 clinical isolate, OD600, 24 h, basal, primary screen (AID 1089); settings: higher = more signal, called active from +8 up or from −8 down;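 note: growth of clinical yeast isolate S. cerevisiae YJM 789 seeded 1000 cells per well; test concentration not given here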
# [13] = S. pombe growth modifiers, basal conditions – strain 972, OD600, 24 h, no modulator, primary screen (AID 1090);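 note: basal condition with compound alone and no growth modifier present; test concentration not given here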; settings: S. pombe 972 growth, higher = more signal, called active from +8 up or from −8 down
# [14] = budding yeast growth modifiers under rapamycin – strain BY4716, OD600, 96 h, primary screen (AID 1091); note: test concentration not given here; settings: S. cerevisiae BY4716 + rapamycin, higher = more signal, called active from +8 up or from −8 down
# [15] = biological target: Torsin-1A-interacting protein 2 (Homo sapiens) (UniProt Q8NFQ8); experiment: small molecules binding lysate-expressed LULL1 – cell lysate, human LULL1 lysate, 635/667 nm fluorescence, primary screen (AID 1092); settings: small-molecule microarray, hLULL1 lysate binding, 635 nm fluorescence; higher = more signal;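 note: probe is lysate of COS7 cells overexpressing human LULL1; score merges per-feature 667 nm fluorescence with signal-to-noise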
# [16] = optical density change of DRC41 E. coli – strain DRC41, OD650, 24 h, E. coli filamentation project, primary screen (AID 1093);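 note: MC1000 strain lacking acrAB efflux and sulA so SOS filamentation is blocked; test concentration not given here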; settings: E. coli DRC41 growth, higher = more signal, called active from +8 up or from −8 down
# [17] = probe aLefty2 binding to arrayed compounds – biochemical, biotinylated probe, 635/667 nm fluorescence, primary screen (AID 1094); settings: small-molecule microarray, higher = more signal;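 note: score merges spot fluorescence near 667 nm with spot signal-to-noise ratio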
# [18] = tested on: Noggin (protein binding on small-molecule microarray); experiment: small molecules binding Noggin protein – biochemical, 635/667 nm fluorescence, primary screen (AID 1095); settings: 635 nm fluorescence, higher = more signal;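 note: score merges 667 nm feature fluorescence with signal to noise over triplicate slides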
# [19] = biological target: Neurogenic locus notch homolog protein 3 (Homo sapiens) (UniProt Q9UM47); experiment: small molecules binding NOTCH3 protein – biochemical, 635/667 nm fluorescence, primary screen (AID 1096); settings: small-molecule microarray, 635 nm fluorescence, higher = more signal
# [20] = probe aEGFR binding to arrayed compounds – biochemical, biotinylated probe, 635/667 nm fluorescence, primary screen (AID 1097); settings: small-molecule microarray, higher = more signal;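 note: probe is a biotinylated anti-EGFR antibody binding compounds printed on slides; score combines fluorescence near 667 nm and signal to noise of each spot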
# Sequence of Neurogenic locus notch homolog protein 3 (Homo sapiens) (Q9UM47 whole entry, looked up): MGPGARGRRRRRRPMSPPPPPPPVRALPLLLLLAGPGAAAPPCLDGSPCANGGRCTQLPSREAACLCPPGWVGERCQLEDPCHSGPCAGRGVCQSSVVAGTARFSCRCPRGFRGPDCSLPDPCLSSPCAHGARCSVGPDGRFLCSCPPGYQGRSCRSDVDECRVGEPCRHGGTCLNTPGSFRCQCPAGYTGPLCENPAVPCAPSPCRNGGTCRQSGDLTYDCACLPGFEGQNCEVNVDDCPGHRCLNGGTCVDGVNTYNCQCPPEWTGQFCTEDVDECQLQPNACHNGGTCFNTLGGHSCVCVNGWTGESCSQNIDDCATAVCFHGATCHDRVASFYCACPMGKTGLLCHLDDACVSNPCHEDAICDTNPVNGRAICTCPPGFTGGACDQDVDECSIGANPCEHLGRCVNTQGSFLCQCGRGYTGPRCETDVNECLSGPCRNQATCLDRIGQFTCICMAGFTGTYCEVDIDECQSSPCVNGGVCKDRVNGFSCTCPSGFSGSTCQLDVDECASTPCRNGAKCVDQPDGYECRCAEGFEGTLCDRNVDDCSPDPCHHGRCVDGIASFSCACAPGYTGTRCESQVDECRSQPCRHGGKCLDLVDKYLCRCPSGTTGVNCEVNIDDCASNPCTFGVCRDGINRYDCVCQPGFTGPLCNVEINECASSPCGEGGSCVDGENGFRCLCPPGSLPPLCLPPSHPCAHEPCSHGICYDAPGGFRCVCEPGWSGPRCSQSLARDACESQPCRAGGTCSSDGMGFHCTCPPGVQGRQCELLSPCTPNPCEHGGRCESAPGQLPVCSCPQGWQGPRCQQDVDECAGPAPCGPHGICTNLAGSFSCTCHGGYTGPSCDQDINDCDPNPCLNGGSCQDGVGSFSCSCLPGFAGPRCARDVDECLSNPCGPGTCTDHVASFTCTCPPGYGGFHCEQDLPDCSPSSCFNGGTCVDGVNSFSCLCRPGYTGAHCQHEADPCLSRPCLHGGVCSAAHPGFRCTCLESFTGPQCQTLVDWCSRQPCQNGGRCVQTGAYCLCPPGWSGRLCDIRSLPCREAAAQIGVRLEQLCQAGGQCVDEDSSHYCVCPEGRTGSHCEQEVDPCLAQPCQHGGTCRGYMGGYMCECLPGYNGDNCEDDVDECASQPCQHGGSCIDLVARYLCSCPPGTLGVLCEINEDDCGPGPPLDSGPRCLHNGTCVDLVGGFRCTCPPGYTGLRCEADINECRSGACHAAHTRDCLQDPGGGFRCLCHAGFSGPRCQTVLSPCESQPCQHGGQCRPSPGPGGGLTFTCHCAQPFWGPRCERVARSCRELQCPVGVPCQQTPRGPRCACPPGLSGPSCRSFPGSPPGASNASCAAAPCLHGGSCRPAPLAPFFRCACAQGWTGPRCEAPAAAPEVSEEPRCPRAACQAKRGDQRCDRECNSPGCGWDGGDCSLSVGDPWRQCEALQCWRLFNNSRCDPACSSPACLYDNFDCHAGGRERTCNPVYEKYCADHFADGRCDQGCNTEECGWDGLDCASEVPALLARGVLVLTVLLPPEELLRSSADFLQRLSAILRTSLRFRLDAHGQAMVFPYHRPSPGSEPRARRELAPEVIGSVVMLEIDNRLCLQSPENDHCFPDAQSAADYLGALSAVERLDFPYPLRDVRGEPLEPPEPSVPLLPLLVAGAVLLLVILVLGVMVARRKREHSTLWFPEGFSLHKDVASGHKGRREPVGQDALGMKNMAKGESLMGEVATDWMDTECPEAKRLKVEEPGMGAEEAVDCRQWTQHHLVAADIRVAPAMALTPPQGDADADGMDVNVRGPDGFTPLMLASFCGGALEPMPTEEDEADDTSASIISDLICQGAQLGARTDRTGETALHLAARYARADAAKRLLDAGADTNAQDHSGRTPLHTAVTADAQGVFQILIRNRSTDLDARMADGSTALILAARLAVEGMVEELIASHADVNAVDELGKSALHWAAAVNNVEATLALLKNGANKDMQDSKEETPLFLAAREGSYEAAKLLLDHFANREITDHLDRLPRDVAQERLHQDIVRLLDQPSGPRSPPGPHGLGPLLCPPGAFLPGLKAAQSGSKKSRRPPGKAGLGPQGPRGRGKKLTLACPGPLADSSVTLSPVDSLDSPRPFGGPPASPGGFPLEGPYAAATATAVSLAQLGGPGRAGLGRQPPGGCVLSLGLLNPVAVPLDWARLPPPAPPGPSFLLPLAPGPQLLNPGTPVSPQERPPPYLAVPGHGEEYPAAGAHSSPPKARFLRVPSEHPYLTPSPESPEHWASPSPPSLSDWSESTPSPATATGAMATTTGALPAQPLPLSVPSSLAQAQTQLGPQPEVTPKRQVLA
# Sequence of Neurogenic locus notch homolog protein 2 (Homo sapiens) (Q04721 whole entry, looked up, canonical isoform): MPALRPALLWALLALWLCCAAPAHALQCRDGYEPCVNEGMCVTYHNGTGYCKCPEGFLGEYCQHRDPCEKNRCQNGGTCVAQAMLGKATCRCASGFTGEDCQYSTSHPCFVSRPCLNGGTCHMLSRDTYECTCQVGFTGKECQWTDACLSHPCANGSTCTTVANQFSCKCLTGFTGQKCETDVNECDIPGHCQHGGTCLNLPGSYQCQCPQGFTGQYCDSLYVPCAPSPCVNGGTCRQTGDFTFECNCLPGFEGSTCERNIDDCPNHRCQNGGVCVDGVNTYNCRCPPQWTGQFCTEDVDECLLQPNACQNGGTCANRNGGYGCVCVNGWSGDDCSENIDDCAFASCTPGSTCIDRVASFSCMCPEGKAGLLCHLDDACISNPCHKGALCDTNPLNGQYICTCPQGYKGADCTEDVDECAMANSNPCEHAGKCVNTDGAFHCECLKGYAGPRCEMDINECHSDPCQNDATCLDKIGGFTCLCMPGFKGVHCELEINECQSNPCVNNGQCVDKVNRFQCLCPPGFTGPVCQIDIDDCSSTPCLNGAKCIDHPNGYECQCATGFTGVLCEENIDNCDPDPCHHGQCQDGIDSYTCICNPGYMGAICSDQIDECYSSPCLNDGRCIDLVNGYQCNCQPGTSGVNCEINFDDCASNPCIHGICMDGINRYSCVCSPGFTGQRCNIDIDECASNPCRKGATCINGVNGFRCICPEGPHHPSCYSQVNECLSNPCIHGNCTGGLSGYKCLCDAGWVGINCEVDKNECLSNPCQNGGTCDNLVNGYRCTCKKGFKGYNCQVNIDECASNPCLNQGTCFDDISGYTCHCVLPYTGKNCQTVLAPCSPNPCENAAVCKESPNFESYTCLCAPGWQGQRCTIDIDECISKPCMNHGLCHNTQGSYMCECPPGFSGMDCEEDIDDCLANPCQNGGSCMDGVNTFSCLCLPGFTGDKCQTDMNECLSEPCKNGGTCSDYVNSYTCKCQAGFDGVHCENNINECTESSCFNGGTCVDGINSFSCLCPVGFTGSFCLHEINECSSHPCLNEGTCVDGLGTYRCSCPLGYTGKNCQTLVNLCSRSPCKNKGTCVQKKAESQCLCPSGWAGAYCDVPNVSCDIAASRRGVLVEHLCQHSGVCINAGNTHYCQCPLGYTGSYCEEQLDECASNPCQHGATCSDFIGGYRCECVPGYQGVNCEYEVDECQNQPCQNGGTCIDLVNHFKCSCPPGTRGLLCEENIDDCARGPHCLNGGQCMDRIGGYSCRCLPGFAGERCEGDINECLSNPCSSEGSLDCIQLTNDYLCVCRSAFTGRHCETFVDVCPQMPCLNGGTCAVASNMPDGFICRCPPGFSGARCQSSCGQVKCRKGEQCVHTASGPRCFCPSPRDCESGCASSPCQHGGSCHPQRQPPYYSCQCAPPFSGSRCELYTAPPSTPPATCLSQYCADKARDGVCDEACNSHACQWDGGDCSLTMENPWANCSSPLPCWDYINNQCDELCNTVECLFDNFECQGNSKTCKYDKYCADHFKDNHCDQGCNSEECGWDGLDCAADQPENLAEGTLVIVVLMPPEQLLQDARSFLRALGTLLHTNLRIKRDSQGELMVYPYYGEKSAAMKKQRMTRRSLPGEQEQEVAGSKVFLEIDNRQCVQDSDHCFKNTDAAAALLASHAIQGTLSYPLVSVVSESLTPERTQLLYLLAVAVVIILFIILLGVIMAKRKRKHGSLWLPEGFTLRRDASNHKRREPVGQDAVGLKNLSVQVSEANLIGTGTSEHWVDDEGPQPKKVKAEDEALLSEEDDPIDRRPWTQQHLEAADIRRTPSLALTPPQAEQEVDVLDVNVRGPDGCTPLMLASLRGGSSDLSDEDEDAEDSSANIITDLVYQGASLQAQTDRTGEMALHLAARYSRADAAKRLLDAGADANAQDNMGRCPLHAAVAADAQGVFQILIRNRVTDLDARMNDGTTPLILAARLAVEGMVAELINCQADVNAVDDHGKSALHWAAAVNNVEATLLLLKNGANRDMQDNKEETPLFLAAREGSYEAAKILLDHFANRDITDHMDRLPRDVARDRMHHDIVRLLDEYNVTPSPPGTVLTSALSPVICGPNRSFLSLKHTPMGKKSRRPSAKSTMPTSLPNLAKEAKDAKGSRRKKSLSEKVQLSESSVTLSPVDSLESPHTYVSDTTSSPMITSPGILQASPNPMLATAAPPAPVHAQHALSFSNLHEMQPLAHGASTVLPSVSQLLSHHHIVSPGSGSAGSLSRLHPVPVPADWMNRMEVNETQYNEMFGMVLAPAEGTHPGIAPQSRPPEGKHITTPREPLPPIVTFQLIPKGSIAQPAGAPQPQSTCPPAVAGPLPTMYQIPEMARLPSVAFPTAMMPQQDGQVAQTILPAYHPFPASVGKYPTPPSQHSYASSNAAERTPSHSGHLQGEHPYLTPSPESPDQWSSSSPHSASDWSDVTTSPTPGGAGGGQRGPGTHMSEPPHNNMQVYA
SMILES,composite z-score [1],composite z-score [2],composite z-score [3],composite z-score [4],composite z-score [5],composite z-score [6],composite z-score [7],z-score [8],composite z-score [9],composite z-score [10],composite z-score [11],z-score [12],z-score [13],z-score [14],composite z-score [15],z-score [16],composite z-score [17],composite z-score [18],composite z-score [19],composite z-score [20]
Cc1ccc(C(C)CC(O)C2C=CC3C(=O)N(c4ccccc4)C(=O)C3N2Nc2ccc([N+](=O)[O-])cc2)o1 (stereo not given),-0.0729,0.123,0.0757,0.513,1.51,1.69,1.2,0.296 (inactive),1.51,0.0373,1.55,0.0574 (inactive),0.593 (inactive),1.31 (inactive),3.1,-0.468 (inactive),0.157,0.181,1.1,0.0807
COCCCN1C(=O)[C@@]2(c3ccc([N+](=O)[O-])cc3)CC(=O)N(C3CCCCC3)[C@@H]2c2ccc(CO)cc21,-0.246,0.178,-0.153,-0.118,-0.537,-0.214,0.467,1.07 (inactive),-0.036,-0.134,0.996,0.134 (inactive),0.734 (inactive),-1.35 (inactive),-0.701,0.56 (inactive),-0.0782,0.549,-0.37,-0.128
NCCCCCNC(=O)[C@@H]1C[C@@H]2C(=O)NCC(=O)N2[C@@H]1c1ccc(O)cc1,-0.293,0.304,-0.129,0.975,-0.195,0.817,1.25,0.117 (inactive),-0.107,-0.0994,1.53,-0.491 (inactive),-0.723 (inactive),0.124 (inactive),2.51,-0.031 (inactive),-0.145,1.37,0.892,-0.192
CC(C)OC(=O)C=C1C[C@@H](c2ccccc2C(F)(F)F)O[C@@H](c2ccccc2C(F)(F)F)O1,-0.173,-0.11,-0.0924,-0.443,0.647,0.113,-0.0471,0.009 (inactive),0.2,-0.0994,0.494,-0.317 (inactive),1.17 (inactive),1.38 (inactive),0.675,-0.952 (inactive),-0.145,0.134,0.266,-0.0776
CC(C)C(=C=CC[C@@H](O)c1ccccc1OCCO)CCO,-0.386,-0.193,-0.115,0.269,0.0761,1.71,1.36,-1.6 (inactive),0.285,-0.214,0.895,-2.18 (inactive),-17.8 (active),-2.09 (inactive),-0.559,0.364 (inactive),-0.0998,0.315,0.428,-0.096
O=C1OCC=C[C@H]2OC34C=CCN(c5ccc6ccccc6c5)C(=O)[C@H]3N(CCCCCCO)C(=O)[C@@H]4[C@@H]12 (stereo not given in full),0.787,1.94,-0.133,-0.566,-1.15,0.781,1.57,0.78 (inactive),-0.302,-0.226,-0.518,-0.966 (inactive),-0.715 (inactive),-0.806 (inactive),2.62,-0.133 (inactive),-0.0493,-1.33,-0.435,-0.256
CCCCCN1CC=CC23O[C@@H]4/C=C\CCCOC(=O)C4[C@H]2C(=O)N(C(CO)C(C)C)[C@@H]3C1=O (stereo not given in full),-0.101,-0.856,-0.103,-0.106,-0.65,-0.583,1.52,-0.196 (inactive),-0.384,0.0854,0.0207,-0.215 (inactive),-0.84 (inactive),-0.809 (inactive),0.868,1.65 (inactive),-0.124,0.0296,0.243,-0.201
CC(C)N1C(=O)c2ccccc2[C@](C)(C(=O)NCc2ccccc2)[C@@H]1c1ccc(CO)cc1,0.197,0.0699,-0.157,-0.158,-0.463,-1.06,0.744,-1.03 (inactive),-0.27,-0.0994,0.0055,-0.261 (inactive),-1.16 (inactive),-0.625 (inactive),1.91,-0.587 (inactive),0.0322,-0.969,-0.394,-0.244
O=C1NC(=O)C2C1C=CC(C(O)c1ccccc1)N2Nc1ccc(Cl)cc1Cl (stereo not given),-0.324,0.299,0.162,0.803,1.54,1.37,1.15,-1.44 (inactive),1.32,-0.156,1.56,-25.6 (active),-4.35 (inactive),-1.48 (inactive),3.74,-1.8 (inactive),0.0847,0.385,1.12,0.063
COC(=O)[C@@]1(Cc2ccc(OC)cc2)[C@H]2c3cc(C(=O)N4CCCC4)n(Cc4ccccc4)c3C[C@H]2CN1C(=O)c1ccccc1,2.67,0.0681,0.788,0.784,1.61,1.98,1.36,0.42 (inactive),2.34,0.671,0.678,-0.183 (inactive),0.657 (inactive),1.12 (inactive),3.37,-0.801 (inactive),1.62,-0.242,1.05,1.25
